Columns and labels:
Conditions in all cases: concentration: 1 μM, replicates: in singlicate; n = 1
[1] = test system: BTK
[2] = test system: BUB1
[3] = test system: CAMK1B
[4] = test system: CAMK1D
[5] = test system: CAMK1G
[6] = test system: CAMK1
[7] = test system: CAMK2A
[8] = test system: CAMK2B
[9] = test system: CAMK2D
[10] = test system: CAMK2G
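Further: KINOMEscan kinase panel screen.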

SMILES | %Inh [1] [%] | %Inh [2] [%] | %Inh [3] [%] | %Inh [4] [%] | %Inh [5] [%] | %Inh [6] [%] | %Inh [7] [%] | %Inh [8] [%] | %Inh [9] [%] | %Inh [10] [%]
COc1nccc(-c2c(-c3ccc(F)cc3)ncn2CCCN2CCOCC2)n1 [SB-282852] | 33 | 0 | 29 | 0 | 0 | 0 | 0 | 0 | 0 | 0
COc1cc2ncnc(Nc3cccc(Br)c3)c2cc1OC.Cl [GI230329] | 30 | 96.5 | 0 | 18 | 0 | 23 | 0 | 0 | 0 | 32
COc1ccc2cc(-c3nc(-c4ccccc4C(C)C)[nH]c3-c3ccncc3)ccc2c1 [SB-660566] | 0 | 89 | 31 | 7 | 0 | 7 | 0 | 0 | 2 | 4
FC(F)(F)c1ccccc1-c1cc(-c2c[nH]nc2-c2ccccn2)ccn1 [GW679396] | 0 | 0 | 29 | 12 | 8 | 21 | 0 | 0 | 9 | 29
Cc1c(Cn2c(C)c(C)n3c(=O)cc(N4CCOCC4)nc23)cccc1C(F)(F)F [GSK2328680] | 0 | 2 | 0 | 5 | 2 | 7 | 0 | 0 | 0 | 15
O=C(Nc1n[nH]c2cc(-c3ccsc3)ccc12)C1CC1 [SB-732932] | 10 | 20 | 2 | 0 | 23 | 30 | 20 | 11 | 12 | 15
O=C(Nc1n[nH]c2nc(-c3ccco3)c(Br)cc12)C1CCN(Cc2ccccc2)C1.O=C(O)[C@H](O)[C@@H](O)C(=O)O (stereo not shown) [SB-742034] | 0 | 0 | 0 | 22 | 10 | 29 | 30 | 20 | 7 | 17
NS(=O)(=O)c1cccc(N/C=C2\C(=O)Nc3ccc(S(=O)(=O)Cc4c(Cl)cccc4Cl)cc32)c1 [GSK398099] | 0 | 34 | 23 | 17 | 26 | 27 | 0 | 0 | 26 | 16
Fc1ccc(-c2nn3cccc(F)c3c2-c2ccncc2)cc1 [GW475620] | 0 | 53 | 39 | 10 | 40 | 6 | 0 | 0 | 6 | 14
Cc1ccc(NC(=O)Nc2ccccc2F)cc1-c1ccc(C(=O)Nc2ccncc2)cc1 [GSK1398477] | 0 | 0 | 59 | 33 | 16 | 29 | 0 | 0 | 14 | 37
O=c1cc(N2CCOCC2)nc2n(Cc3ccccc3F)ccn12 [GSK2297428] | 0 | 0 | 0 | 16 | 5 | 15 | 0 | 0 | 7 | 15
Cc1cccc2c(-c3ccncn3)c(-c3ccc(F)cc3)nn12 [GW515532] | 0 | 65 | 9 | 0 | 0 | 5 | 0 | 0 | 0 | 0
COc1cccc(NC(=O)Nc2ccc(C)c(-c3ccc(C(=O)Nc4ccncc4)cc3)c2)c1 [GSK1398474] | 0 | 0 | 0 | 25 | 0 | 21 | 0 | 2 | 11 | 22
COc1ccc(CSc2nnc(-c3ccc4c(c3)CCO4)o2)cc1 | 0 | 0 | 0 | 0 | 9 | 0 | 0 | 0 | 0 | 0
CCCCc1nn2ncccc2c1-c1ccnc(NC2CC2)n1 [GW684374] | 0 | 91.3 | 12 | 5 | 9 | 9 | 0 | 0 | 12 | 7
COc1ccc(Nc2nccc(NCCNC(=O)Nc3cc(C)ccc3C)n2)cc1 [GSK1379899] | 0 | 0 | 4 | 0 | 0 | 3 | 0 | 0 | 0 | 0
Fc1ccc(-c2nc3n(c2-c2ccncc2)CCS3)cc1 [GI98581] | 0 | 53 | 31 | 1 | 0 | 0 | 0 | 0 | 3 | 14

SMILES | %Inh [1] [%] | %Inh [2] [%] | %Inh [3] [%] | %Inh [4] [%] | %Inh [5] [%] | %Inh [6] [%] | %Inh [7] [%] | %Inh [8] [%] | %Inh [9] [%] | %Inh [10] [%]
COc1ccc(CSc2nnc(-c3ccc4ncsc4c3)o2)cc1C(F)(F)F | 0 | 0 | 0 | 23 | 2 | 1 | 0 | 0 | 0 | 0
CC[C@@H]1CO[C@H](C(=O)Nc2ccccc2)CN1c1cc(-c2ccc3c(N)n[nH]c3c2)nc(NC)n1 [GSK2376236] | 0 | 0 | 29 | 19 | 13 | 7 | 0 | 0 | 21 | 6
O=C(Nc1n[nH]c2nc(-c3cccs3)c(Br)cc12)C1CCCC1 [SB-743341] | 26 | 0 | 0 | 16 | 0 | 18 | 9 | 12 | 2 | 0
COC(=O)c1cccc(NC(=O)NC2CCN(c3ccnc(Nc4ccc(OC)cc4)n3)C2)c1 (stereo not shown) [GSK1379746] | 2 | 75 | 4 | 3 | 0 | 0 | 100 | 100 | 0 | 0
COc1cccc(CNC(=O)NC2CCN(c3ccnc(Nc4ccc(F)cc4)n3)C2)c1 (stereo not shown) [GSK1379723] | 0 | 27 | 23 | 14 | 0 | 14 | 0 | 0 | 0 | 82
Nc1cccc(-c2ccc3c(N)n[nH]c3c2)n1 [GSK2192730] | 0 | 0 | 0 | 30 | 9 | 29 | 0 | 0 | 20 | 31
CNc1cc(-c2ccc3c(N)n[nH]c3c2)nc(N)n1 [GSK2224810] | 0 | 53 | 8 | 23 | 0 | 24 | 0 | 13 | 7 | 21
CC(C)c1ccc(O)cc1Nc1ccnc2ccc(C(F)(F)F)cc12 [GW482059] | 0 | 13 | 27 | 0 | 0 | 0 | 0 | 0 | 0 | 1
O=C1NC(=O)C(c2ccc(Cl)cc2)=C1Nc1cccc(Cl)c1 [SB-317651] | 0 | 0 | 3 | 4 | 0 | 0 | 0 | 0 | 0 | 0
Fc1ccc(-c2nc[nH]c2-c2ccncc2)cc1 [SB-217360] | 0 | 84 | 0 | 10 | 0 | 0 | 0 | 0 | 0 | 0
Cl.Cl.Cl.N#Cc1ccc(CCNc2nccc(-c3cccc(CN4CCNCC4)c3)n2)cc1 [GSK2137462] | 0 | 0 | 0 | 29 | 24 | 31 | 11 | 3 | 28 | 27
COC(=O)C(Cc1ccccc1)NC(=O)NC1CCN(c2ccnc(Nc3ccc(F)cc3)n2)C1 (stereo not shown) [GSK1379714] | 30 | 32 | 34 | 4 | 9 | 2 | 0 | 0 | 8 | 24
CCn1c(-c2c(N)noc2C)nc2cnccc21 [SB-737856] | 0 | 20 | 0 | 0 | 0 | 0 | 0 | 0 | 0 | 0
CNc1nc(-c2ccc3c(N)n[nH]c3c2)cc(N2C[C@@H](C(=O)Nc3ccccc3)CC[C@H]2C)n1 [GSK2298859] | 0 | 22 | 6 | 25 | 6 | 28 | 87 | 82 | 21 | 21
COC(=O)c1cccc(NC(=O)NC2CCN(c3ccnc(Nc4ccc(F)cc4)n3)C2)c1 (stereo not shown) [GSK1379725] | 0 | 0 | 16 | 0 | 0 | 0 | 0 | 0 | 0 | 0
CN1c2ccc(-c3ccc(C(N)=O)cc3)cc2-c2[nH]ncc2S1(=O)=O | 0 | 0 | 32 | 10 | 0 | 27 | 11 | 7 | 18 | 2
O=c1cc(N2CCOCC2)nc2n(Cc3cccc(Cl)c3Cl)c3ccccc3n12 [GSK2299009] | 0 | 0 | 34 | 36 | 13 | 43 | 0 | 0 | 21 | 33

Source: article PMC5540273 (PLoS ONE, 2017)
